Source: PubChem BioAssay AID651789 (National Center for Advancing Translational Sciences (NCATS), 2012)
Results filed as inconclusive are left out. Where a call stands in place of a potency, no number is given. The source made the active and inactive calls. Calls come from the whole dose curve; as a rule, active = well fitted inhibition curve with a large enough effect; inconclusive = small, poorly fitted or top-dose-only effect; inactive = no such curve, though single readings can be large or run the other way.

Assay: Acumen qHTS Assay for Inhibitors of the mTORC1 Signaling Pathway in WT MEF Cells: Hit Validation; note: nearly all actives have a fitted effect of over 60% in size
Details: Acumen imaging; series mostly up to 37.3 µM
Outline: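 Read-out is immunofluorescent phospho-rpS6 (Ser235/236) normalised to PI-stained cell number, reported as % active cells using a 7.5 nM rapamycin threshold. Cells: WT or Tsc2-/-, p53-/- MEFs, compound-exposed 24 h at 37C; PI count also tracks viability.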
Potency is the fitted concentration of half-maximal effect.

Row | SMILES | Potency
1 | CCCCN(C)CCNC(=O)c1cc2c(=O)n(C)c3ccccc3c2n1C | inactive
2 | CCN(CC)CCOC(=O)c1ccc(NC(=O)c2nn(-c3ccc(C)cc3)c(=O)c3c2c2ccccc2n3C)cc1 | 1.17 µM (active)
3 | COc1cccc(/C=C(\C#N)c2nc3ccc(C)cc3[nH]2)c1 | inactive
4 | COc1ccccc1N1CCN(Cc2cc(COC(C)C)c3cccnc3c2O)CC1 | 2.93 µM (active)
5 | Cc1ccc(C)c(N2CCN(CCCNC(=O)c3nnc(Cc4ccc(F)cc4Cl)o3)CC2)c1 | inactive
6 | Oc1ccc(NCc2ccccc2OCc2ccc(Cl)cc2)cc1 | inactive
7 | Cc1cccc(-c2nc3c(cnn3-c3ccccc3)c(=O)n2-c2ccc(Br)cc2)c1 | inactive
8 | CCOC(=O)c1ccc(NC(=O)c2nc(S(=O)(=O)Cc3ccccc3)ncc2Cl)cc1 | 6.56 µM (active)
9 | Cc1ccccc1CS(=O)(=O)c1ncc(Cl)c(C(=O)Nc2nnc(C(C)C)s2)n1 | 11.7 µM (active)
10 | O=C(Cn1c(=O)c2ccccc2n(CC(=O)Nc2ccc(Cl)cc2)c1=O)NCCc1ccccc1 | 14.7 µM (active)
11 | CCOc1ccccc1NC(=O)CN1C(=O)C(=O)c2ccccc21 | inactive
12 | CCOc1cc(CNCCSc2nnnn2C)cc(Cl)c1OCc1ccc(Cl)cc1 | inactive
13 | Cc1ccc(C)c(NC(=O)Nc2cc3c(cc2N2CCCCC2)n(C)c(=O)n3C)c1 | inactive
14 | COc1cc(NC(=O)CSc2ccc(-c3ccccn3)nn2)cc(OC)c1 | inactive
15 | CCOc1ccc(NC(=O)CSc2oc(-c3ccc(F)cc3)nc2S(=O)(=O)c2ccc(C)cc2)cc1 | 2.33 µM (active)
16 | CCC(C)NC(=O)c1sc2nc(C)c(C(=O)Nc3ccc(C)cc3C)c(-c3ccc(Cl)cc3)c2c1N (stereo not given) | inactive
17 | Cc1ccc(CS(=O)(=O)c2ncc(Cl)c(C(=O)Nc3nnc(C(C)C)s3)n2)cc1 | 11.7 µM (active)
18 | CCC(C(=O)N1CCN(c2cccc(C)c2C)CC1)n1nc(C)c2sc3ccccc3c2c1=O (stereo not given) | inactive
19 | COc1ccc(C)cc1NC(=O)CSc1ccc(-c2ccccn2)nn1 | inactive
20 | Cc1ccc(NC(=O)Nc2cccs2)c(C)c1 | inactive
21 | COc1ccc2c(c1)CC(C(=O)Nc1cc(Cl)ccc1C)CO2 (stereo not given) | inactive
22 | C=CCNC1=C2C[C@@H](C)C[C@H](OC)[C@H](O)[C@@H](C)/C=C(\C)[C@H](OC(N)=O)[C@@H](OC)/C=C\C=C(/C)C(=O)NC(=CC1=O)C2=O | 0.515 µM (active)
23 | Cc1cccc(CS(=O)(=O)c2ncc(Cl)c(C(=O)NCc3ccccc3)n2)c1 | 13.1 µM (active)
24 | CC(C)CS(=O)(=O)c1oc(-c2ccc(F)cc2)nc1S(=O)(=O)c1ccccc1 | 0.585 µM (active)
25 | Cc1ccc(-c2nc3sccn3c2Nc2ccc(C)c(C)c2)cc1 | inactive
